Hits are enriched below; roughly 32% of the tested compounds scored in any of these assays.
CYP2C19 act: increases human CYP2C19 enzyme activity; 96,000 tested, under 10 active; recombinant CYP2C19, luciferin-H EGE luminescence; hits give high values; 0 = fully inhibited enzyme, 1 = untreated enzyme; activation factor at 5 µM; P33261;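 active means activation factor of at least 2 at 5 µM in the primary screen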;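 further: 0 = wells with 2.5 mM tranylcypromine and 1 = vehicle-only wells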
CYP2C9 activ: increases human cytochrome P450 2C9 activity. P11712. recombinant CYP2C9, luciferin-H conversion, luminescence; hits give high values; factor 1 = untreated enzyme, 0 = blocked. activation factor at 5 µM. 96,000 compounds, 1.4% hits. AID 1024;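 active means activation factor of 2 or more for CYP2C9 at a 5 µM dose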;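 further: 0 = sulfaphenazole-blocked wells and 1 = vehicle-only wells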
Target sequence (P11712 whole entry, looked up): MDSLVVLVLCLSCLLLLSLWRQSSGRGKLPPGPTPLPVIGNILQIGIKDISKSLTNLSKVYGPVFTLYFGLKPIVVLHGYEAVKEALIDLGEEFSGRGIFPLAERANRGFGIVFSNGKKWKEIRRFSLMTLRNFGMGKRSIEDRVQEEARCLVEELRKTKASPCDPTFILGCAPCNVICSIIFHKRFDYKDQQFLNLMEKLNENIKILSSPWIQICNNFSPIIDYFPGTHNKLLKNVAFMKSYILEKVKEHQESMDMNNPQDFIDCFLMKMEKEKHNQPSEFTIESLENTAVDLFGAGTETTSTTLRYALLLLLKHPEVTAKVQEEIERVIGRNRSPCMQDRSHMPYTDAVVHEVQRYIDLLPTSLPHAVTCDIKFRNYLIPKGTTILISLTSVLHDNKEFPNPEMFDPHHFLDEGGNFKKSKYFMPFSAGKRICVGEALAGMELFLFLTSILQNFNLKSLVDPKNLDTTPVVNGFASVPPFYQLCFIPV
PostGolgi yeast: growth inhibition of a yeast mutant, post-Golgi transport screen. inhibition, % at 10 µM. post-Golgi transport phenotypic cell assay. 98,000 compounds, 0.9% hits. AID 739;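 further: yeast cells grown in 1536-well plates; yeast grown about 18 h at 30C before absorbance read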
CYP2C9 inhib: blocks human cytochrome P450 2C9. P11712. CYP2C9 Supersomes, luciferin-H conversion, luminescence. inhibition, % at 5 µM. 96,000 compounds, 20% hits;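 active means blocking of liver enzyme CYP2C9 beyond about 50% at 5 µM, limit read from the data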
CYP2C19 inh: human CYP2C19 inhibition | CYP2C19 Supersomes, luciferin-H EGE luminescence, 30 min | inhibition, % at 5 µM | 96,000 compounds, 21% hits | P33261 | AID 778;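 active means CYP2C19 inhibition above a set limit at 5 µM in the primary screen, cut at about 50% in these data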;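 further: plate controls were negative control wells for no effect and 2.5 mM tranylcypromine positive control for full effect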
PostGolgi ctrl: growth of the yeast control strain, post-Golgi counter-screen. efflux-deficient yeast background strain, growth absorbance A615, 16 h. inhibition, % at 10 µM. 98,000 compounds, 5% hits
* = called active by the depositor; nt = not tested or not shown. Unless noted, no stated cut-off is given here; in the data, active means inhibition above about 30%; inactive means the rest.

SMILES | CYP2C19 act | CYP2C9 activ | PostGolgi yeast | CYP2C9 inhib | CYP2C19 inh | PostGolgi ctrl
CC(=O)CCc1c[nH]c2c(C(=O)O)cccc12 | 1.1 | 1.2 | 1 | -23 | -13 | 3
O=C(NCc1cccc(Cl)c1)c1ccc2c(c1)OCO2 | 0.5 | 0.9 | -7 | 9 | 50* | 16
CCOC(=O)N1CCC(NC(=O)c2ccc3c(c2)N(Cc2ccccc2)CCS3)CC1 | 0.1 | 0.1 | -9 | 92* | 85* | 17
CCCN(CCC)C(=O)CC(c1ccccc1)c1ccc(C)cc1O (stereo unspecified) | 0.6 | 0.5 | 5 | 52* | 43 | 17
CCN(CC)S(=O)(=O)c1ccc(NC(=O)C2COc3ccccc3O2)cc1 (stereo unspecified) | 0.8 | 0.3 | 0 | 72* | 23 | 18
C/C(=N\NS(=O)(=O)c1ccc(C)cc1)c1ccc(C)s1 | 1.1 | 1 | -2 | 2 | -9 | 0
CC(=O)Nc1cccc(OCC(=O)Nc2ccc(F)cc2)c1 | 0.3 | 1.3 | 3 | -33 | 68* | -5
CC(=O)c1ccc(NC(=O)/C(=C\c2ccccc2)NC(=O)/C=C/c2ccccc2)cc1 | 0.9 | 0.5 | 3 | 53* | 12 | 5
Cc1ccc(S(=O)(=O)CCC(=O)c2ccc(O)cc2O)cc1 | 0.3 | 1.9 | -2 | -91 | 70* | 5
CCCS(=O)(=O)n1nc(-c2ccc(C)cc2)cc1N | 0.1 | 0.3 | -6 | 67* | 91* | -8
COc1ccc(CNC(=O)C2CC(c3ccccc3[N+](=O)[O-])=NO2)cc1 (stereo unspecified) | 0.5 | 1.1 | 5 | -6 | 50* | 7
N#CC1=C2SCN(Cc3ccccc3)CN2C(=O)CC1c1ccccc1F (stereo unspecified) | 0.6 | 0.4 | 9 | 65* | 42 | 11
N#Cc1nc(-c2cccc(Cl)c2)oc1NCc1cccnc1 | 0 | 0.1 | -12 | 94* | 95* | 12
Cc1cnnn1-c1ccc(C(=O)CCl)cc1 | 1.3 | 1.1 | 9 | -14 | -26 | 6
COc1ccc(/C=N/NC(=O)c2cc(C)on2)c2ccccc12 | 0.7 | 0.6 | -4 | 40 | 26 | 11
O=C(CSc1nnc(-c2ccncc2)o1)Oc1ccccc1 | 1 | 1.1 | -6 | -5 | -1 | 14
C=CCn1c(SCC(=O)Nc2c(C)cccc2C)nnc1-c1ccncc1 | 0.3 | 0.8 | -4 | 24 | 72* | 13
Cc1ccc(Nc2cccccc2=O)cc1 | 0.2 | 0.6 | 6 | 36 | 75* | 9
Cc1ccccc1OCCCCCn1ccnc1 | 0 | 0 | 9 | 100* | 100* | 5
COC(=O)CCc1nc2ccccc2[nH]c1=O | 0.8 | 1.1 | -5 | -6 | 22 | -3
CCOC(=O)N1CCN(C(=O)c2ccc3c(SCC(=O)O)c4c(nc3c2)CCC4)CC1 | 1 | 0.7 | 14 | 28 | 2 | -7
Nc1ccc2nc(-c3ccccc3)sc2c1 | 0.3 | 0.5 | 3 | 51* | 72* | 2
Cn1c(Cn2c(=O)sc3ccccc32)nnc1SCc1ccc(F)cc1 | nt | nt | 3 | nt | nt | 11
CC(=O)Oc1cc2c(cc1Cl)C1(CC(c3ccccc3Cl)O2)CC(C)(C)NC(=S)N1 (stereo unspecified) | 0.8 | 0.7 | -10 | 32 | 17 | 9
O=C(NCc1cccnc1)c1cc(-c2ccccc2)on1 | 1 | 0.8 | -9 | 25 | 1 | -2
SMILES | CYP2C19 act | CYP2C9 activ | PostGolgi yeast | CYP2C9 inhib | CYP2C19 inh | PostGolgi ctrl
CCCc1nc(SCC(=O)N2CCCc3ccccc32)c2c(=O)n(C)c(=O)n(C)c2n1 | 0.8 | 0.1 | 49* | 94* | 17 | 37*
CSc1nc(C)cc(SCC(=O)Nc2ccccc2)n1 | 0.1 | 0.3 | 11 | 67* | 90* | -4
O=C(Cn1nnc(-c2ccccc2F)n1)Nc1ccc2c(c1)OCO2 | 0.5 | 0.6 | 1 | 45 | 48 | 11
CC(C)N(C(=O)CSc1nnc(Cn2nnc3ccccc32)n1C)C(C)C | 1.1 | 1.4 | 7 | -41 | -12 | 6
COc1ccc(C2C3=C(CC(C)(C)CC3=O)Oc3ncn(CCO)c(=N)c32)cc1OC (stereo unspecified) | 0.9 | 0.6 | 3 | 40 | 12 | -11
CC(C)(C)c1ccc(C(=O)NCc2cccnc2)cc1 | 0.4 | 0.3 | 2 | 69* | 59* | 5
CCOc1ccccc1N(CC(=O)NCC1CCCO1)C(=O)CCC(=O)Nc1ccccn1 (stereo unspecified) | 0.7 | 0.8 | 5 | 21 | 34 | 16
O=C(Nc1ccccc1)c1cccc(N2C(=O)CCC2=O)c1 | 0.6 | 0.7 | -4 | 31 | 44 | -2
CCOC(=O)CC1=C(C(=O)OCC)C(c2ccc(OC)cc2OC)C(C#N)=C(N)O1 (stereo unspecified) | 0.5 | 0.4 | -8 | 64* | 49 | -4
CCn1c(C2CC(=O)N(Cc3ccccc3)C2)nc2ccccc21 (stereo unspecified) | 0.5 | 0.5 | 0 | 45 | 53* | 7
CCCS(=O)(=O)N1CCC(C(=O)N2CCC(Cc3ccccc3)CC2)CC1 | 0.7 | 0.9 | 6 | 7 | 25 | 8
Cc1n[nH]c(C)c1S(=O)(=O)Nc1ccc2c(c1)OCCO2 | nt | nt | 3 | nt | nt | 4
CCCOc1ccc(C(=O)N2CCCC2C(=O)O)cc1 (stereo unspecified) | 1 | 1 | 13 | -3 | -1 | -8
Cc1cc(NCCO)c2cc(O)ccc2n1 | 1.1 | 1.1 | 4 | -11 | -10 | 7
O=C(COc1ccccc1)Nc1ccc(OC(F)(F)C(F)F)c(NC(=O)COc2ccccc2)c1 | 0.8 | 0.5 | -9 | 54* | 17 | 2
CCCCCCCC(=O)NNC(=O)CCC(=O)O | nt | nt | 0 | nt | nt | -3
CC(c1ccccc1F)n1cc(C(=O)NCc2ccncc2)nn1 (stereo unspecified) | 0.5 | 0.3 | 6 | 69* | 54* | -2
Cc1ccc(NC(=O)Cn2cccc2)c(C)c1 | 0.3 | 1 | 16 | 0 | 71* | -4
CCn1c(COc2ccccc2C)nnc1SCC(=O)N1CCCCC1 | 0.8 | 1.2 | -8 | -16 | 18 | 13
CC12CC(NC(=O)N1c1cccc(C(=O)Nc3ncn[nH]3)c1)c1ccccc1O2 (stereo unspecified) | 1 | 0.7 | 3 | 27 | 5 | 3
Cc1ccnc(N2CCC(C(=O)Nc3ccc4c(c3)CCC4)CC2)n1 | 0.7 | 0.9 | 7 | 9 | 27 | 14
CCOC(=O)C1=C(N)N2C(=O)CSC2=C(C(=O)OC)C1 | 1.2 | 0.5 | -26 | 46 | -15 | -2
CCOc1cccc2sc(=NC(=O)c3ccc(S(=O)(=O)N4CCOCC4)cc3)n(C)c12 | 0.7 | 0.4 | 17 | 56* | 32 | 11

Bioassay records (PubChem BioAssay)
